Data taken from PubChem BioAssay (EPA / NIEHS).
Results filed as inconclusive are left out. Calls of active or inactive are those of the source. The calls were made as follows: active = hit-call score of the fitted dose curve at least 0.9, where 1 is the maximum; inconclusive = response in the unintended direction; inactive = score below 0.9.

Each compound was assayed against human Thyroid hormone Receptor alpha (TRa), THRA (gene 7067) (UniProt P10827) (assay: ATG_hTRa_XSP2: Attagene TRANS-FACTORIAL Multi-Species (XSP2) HepG2 Assay for human Thyroid hormone Receptor alpha (TRa) (AID 2283838)).
Protocol: ATG_XSP2_multi-species_TRANS is a cell-based, multiplexed assay created by modifying the existing Attagene TRANS-FACTORIAL system to include a panel of nuclear receptors from some or all the following species: human (Homo sapiens), mouse (Mus musculus), frog (Xenopus laevis), zebrafish (Danio rerio), chicken (Gallus gallus), and turtle (Chrysemys picta). The ECOTOX-FACTORIAL format uses HepG2, a human liver cell line, with measurements taken at 24 hours after chemical dosing in a 24-well plate. Xsp2 included 3 nM 6-alpha-fluorotestosterone and 1.5 nM norgestrel to stimulate the androgen receptor.ATG_hTRa_XSP2 is one of 29 assay components measured or calculated from the ATG_XSP2_multi-species_TRANS assay. It is designed to make measurements of mRNA induction, a form of inducible reporter, as detected with fluorescence intensity signals by Reverse transcription polymerase chain reaction (RT-PCR) and Capillary electrophoresis technology.The assay endpoint ATG_hTRa_XSP2 was analyzed in the positive analysis fitting direction relative to DMSO as the negative control and baseline of activity. Using a type of inducible reporter, measures of mRNA for gain-of-signal activity can be used to understand the reporter gene at the transcription factor-level as they relate to the gene TR. Furthermore, this assay endpoint can be referred to as a primary readout, because this assay has produced multiple assay endpoints where this one serves a reporter gene function. To generalize the intended target to other relatable targets, this assay endpoint is annotated to the nuclear receptor intended target family, where the subfamily is non-steroidal.
Human liver HepG2 cells are transiently transfected with multiple reporter transcription units (MRTUs) in 6-well plates using FuGene 6 reagent (Roche; 3 ml FuGene/1 mg DNA). The MRTU constructs are regulated by a cis-regulating element (promoter). […] A major difference between the CIS and TRANS system is that in CIS activities of endogenous TFs are measured, whereas the TRANS assay evaluates changes in activities of exogenous, chimeric NR-Gal4 proteins. […] At the end of 24 hour incubation, total RNA was isolated using TriZol reagent (Invitrogen). The isolated RNA is then reverse-transcribed using oligo(dT) primer and Mo-MLV reverse transcriptase (Invitrogen) with DNAse I (Ambion) treatment for 30 min. The one-tenth of the produced cDNA was amplified by PCR using Taq DNA polymerase (Invitrogen) and two reporter sequence-specific primers. The PCR products were fluorescently labeled by primer extension with 6-arboxyfluorescein (6-FAM) 5'-labeled reporter sequence-specific primer (2 min at 95 C, 20 s at 68 C and 10 min at 72 C) and these products were digested with 5U of HpaI (New England Biolabs) for 2h at 37 C. The fragments were purified using Qiaquick PCR columns (Qiagen), analyzed on an ABI 3130xL genetic analyzer (Applied Biosystems) with peak positions identified by using a set of X-rhodamine (ROX)-labeled MapMarker1000 molecular weight standards (BioVentures). The raw capillary electrophoresis data was processed using Attagraph software (Attagene).

human Thyroid hormone Receptor alpha (TRa), THRA (gene 7067), sequence (P10827 whole entry, looked up): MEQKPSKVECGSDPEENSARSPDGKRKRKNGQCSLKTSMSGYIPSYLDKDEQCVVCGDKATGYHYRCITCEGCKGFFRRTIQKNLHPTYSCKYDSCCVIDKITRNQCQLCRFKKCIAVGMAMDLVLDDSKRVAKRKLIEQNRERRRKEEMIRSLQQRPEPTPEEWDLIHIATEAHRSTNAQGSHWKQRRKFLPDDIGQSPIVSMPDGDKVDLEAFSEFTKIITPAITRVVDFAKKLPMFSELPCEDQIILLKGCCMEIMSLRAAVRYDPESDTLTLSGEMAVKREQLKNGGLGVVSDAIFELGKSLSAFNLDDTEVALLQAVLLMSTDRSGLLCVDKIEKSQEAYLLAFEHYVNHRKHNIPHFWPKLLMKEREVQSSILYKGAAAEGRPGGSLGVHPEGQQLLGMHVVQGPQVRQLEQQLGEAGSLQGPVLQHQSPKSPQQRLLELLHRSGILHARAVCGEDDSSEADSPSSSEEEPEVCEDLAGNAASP

SMILES	outcome	AC50
CON(C)C(=O)Nc1ccc(Cl)c(Cl)c1	inactive	–
COc1ccc(C(c2ccc(OC)cc2)C(Cl)(Cl)Cl)cc1	inactive	–
CCCC1COC(Cn2cncn2)(c2ccc(Cl)cc2Cl)O1 (stereo unspecified)	inactive	–
CC(C)Oc1cc(-n2nc(C(C)(C)C)oc2=O)c(Cl)cc1Cl	inactive	–
CCCCC(CC)COC(=O)c1ccccc1C(=O)OCC(CC)CCCC (stereo unspecified)	inactive	–
COC(=O)N(OC)c1ccccc1COc1ccn(-c2ccc(Cl)cc2)n1	–	2.63 µM (active)
COP(=S)(OC)Oc1nc(Cl)c(Cl)cc1Cl	inactive	–
CCOP(=S)(OCC)SCn1c(=O)oc2cc(Cl)ccc21	inactive	–
CCCCNC(=O)OCC#CI	inactive	–
CCCCOC(=O)c1ccccc1C(=O)OCCCC	inactive	–
C=CC1(C)OC(=O)N(c2cc(Cl)cc(Cl)c2)C1=O (stereo unspecified)	–	100 µM (active)
